Test results taken from the supplement of paper PMC10849652.
Targets with a hit are over-represented here; the source holds about 7,900 in all. About 0.6% of all pairs of compound and target were hits.

Experiments:
Assay in all cases: log2 fold change, soluble protein after heating vs DMSO (PISA); higher = thermal stabilisation; K562 cells, 10 uM, 30 min; active = over 0.2 and 3.5 SD of the protein, either way, in both replicates (recomputed)
[1] = compound: Cc1ccc(NC(=O)c2ccc(CN3CC[C@H](N(C)C)C3)c(C(F)(F)F)c2)cc1Nc1nccc(-c2cncnc2)n1 [bafetinib]
Outline: (§1)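 Soluble protein was defined as the supernatant after 21,000xg for 90 min. It came from K562 cells at 2×10^6 cells/mL given 10 μM compound for 30 min, heated in aliquots for 3 min across 48°C-58°C, pooled, and extracted in PBS with 0.5% NP-40 at 4°C, and was quantified by TMTpro 16plex LC-MS/MS with equalised channel sums. Thermal stability against control samples, from duplicates, is reported as log2 fold change.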

[2] = compound: Cc1cccc(CC(=O)N2CCc3c2ccc(-c2cn(C)c4ncnc(N)c24)c3F)n1
Outline: as §1

[3] = compound: Cc1cn(-c2cc(NC(=O)c3ccc(C)c(Nc4nccc(-c5cccnc5)n4)c3)cc(C(F)(F)F)c2)cn1 [nilotinib]
Outline: as §1

[4] = compound: Cc1nc(Nc2n[nH]c3c2CN(C(=O)N[C@H](CN(C)C)c2ccccc2)C3(C)C)c2sccc2n1
Outline: as §1

[5] = compound: Cc1nc(Nc2ncc(C(=O)Nc3c(C)cccc3Cl)s2)cc(N2CCN(CCO)CC2)n1 [dasatinib]
Outline: as §1

[6] = compound: Cc1ncc(-c2ccnc(Nc3ccc(S(C)(=O)=O)cc3)n2)n1C(C)C
Outline: as §1

[7] = compound: Cn1cc(-c2ccc3c(c2)CCN3C(=O)Cc2cccc(C(F)(F)F)c2)c2c(N)ncnc21
Outline: as §1

[8] = compound: Cn1cc(-c2ccc3nnc(C(F)(F)c4ccc5ncccc5c4)n3n2)cn1
Outline: as §1

[9] = compound: Cn1cncc1[C@@](N)(c1ccc(Cl)cc1)c1ccc2c(c1)c(-c1cccc(Cl)c1)cc(=O)n2C [tipifarnib]
Outline: as §1

[10] = compound: FC(F)(F)c1ccc(/C=C/c2nc(COc3ccc(CCCCn4ccnn4)cc3)co2)cc1 [mubritinib]
Outline: as §1

[11] = compound: NC(=O)Nc1cc(-c2cccc(F)c2)sc1C(=O)N[C@H]1CCCNC1
Outline: as §1

[12] = compound: NC(=O)c1cnc(N[C@@H]2CCCC[C@@H]2N)nc1Nc1cccc(-n2nccn2)c1
Outline: as §1

[13] = compound: NC1(c2ccc(-c3nc4ccn5c(=O)[nH]nc5c4cc3-c3ccccc3)cc2)CCC1
Outline: as §1

[14] = compound: NCC(=O)Nc1ccc(-n2nc(C(F)(F)F)cc2-c2ccc3c(ccc4ccccc43)c2)cc1
Outline: as §1

[15] = compound: Nc1ccccc1NC(=O)c1ccc(CNC(=O)OCc2cccnc2)cc1 [entinostat]
Outline: as §1

[16] = compound: O=C(CCCCCCC(=O)Nc1ccccc1)NO [vorinostat]
Outline: as §1

[17] = compound: O=C(CCCCCCNC(=O)c1cnc(N(c2ccccc2)c2ccccc2Cl)nc1)NO [citarinostat]
Outline: as §1

[18] = compound: O=C(O)c1ccc2c(c1)nc(Nc1cccc(Cl)c1)c1ccncc12 [silmitasertib]
Outline: as §1

[19] = compound: O=C1NC(=O)C(c2cnc3ccccn23)=C1c1cn2c3c(cc(F)cc13)CN(C(=O)N1CCCCC1)CC2
Outline: as §1

[20] = compound: c1cc(OCCN2CCCCC2)cc(-c2n[nH]c3ccc(-c4nnc[nH]4)cc23)c1
Outline: as §1

Measured: log2 fold change

WASHC2A (UniProt Q641Q2)
inactive: [1] -0.078 | [2] -0.025 | [3] 0.002 | [4] -0.039 | [5] 0.022 | [6] -0.012 | [7] -0.088 | [8] 0.035 | [9] 0.052 | [10] 0.004 | [11] -0.013 | [12] -0.012 | [13] -0.159 | [14] 0.021 | [15] -0.038 | [16] 0.024 | [17] -0.035 | [18] 0.072 | [19] 0.016 | [20] -0.056

TSEN2 (UniProt Q8NCE0)
Chain of UniProt Q8NCE0 (Q8NCE0 whole entry, looked up): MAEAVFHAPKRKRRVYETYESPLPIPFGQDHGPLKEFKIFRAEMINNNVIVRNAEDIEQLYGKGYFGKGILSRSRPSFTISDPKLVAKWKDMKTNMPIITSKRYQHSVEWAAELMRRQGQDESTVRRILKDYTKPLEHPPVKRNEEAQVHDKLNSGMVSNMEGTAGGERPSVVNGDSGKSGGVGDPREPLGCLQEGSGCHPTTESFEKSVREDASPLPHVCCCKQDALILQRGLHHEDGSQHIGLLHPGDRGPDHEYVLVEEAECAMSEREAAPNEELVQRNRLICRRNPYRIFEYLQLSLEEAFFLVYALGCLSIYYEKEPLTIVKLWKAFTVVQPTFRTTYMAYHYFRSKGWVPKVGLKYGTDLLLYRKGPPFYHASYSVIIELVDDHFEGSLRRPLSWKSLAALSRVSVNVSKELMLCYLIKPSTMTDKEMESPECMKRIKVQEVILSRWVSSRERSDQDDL
inactive: [1] 0.008 | [2] 0.032 | [3] -0.05 | [4] -0.112 | [5] -0.132 | [6] -0.034 | [7] 0.05 | [8] -0.013 | [9] -0.005 | [10] -0.16 | [11] 0.212 | [12] -0.008 | [13] -0.126 | [14] -0.024 | [15] 0.052 | [16] -0.003 | [17] 0.005 | [18] 0.197 | [19] -0.015 | [20] 0.008

TNPO3 (UniProt Q9Y5L0)
inactive: [1] -0.057 | [2] 0.041 | [3] -0.052 | [4] -0.123 | [5] -0.103 | [6] -0.028 | [7] -0.001 | [8] -0.014 | [9] -0.121 | [10] 0.061 | [11] 0.026 | [12] -0.018 | [14] -0.024 | [15] 0.049 | [16] 0.076 | [17] 0.058 | [18] -0.024 | [19] -0.06 | [20] -0.059
active: [13] -0.221

WDR46 (UniProt O15213)
Chain of UniProt O15213 (O15213 whole entry, looked up): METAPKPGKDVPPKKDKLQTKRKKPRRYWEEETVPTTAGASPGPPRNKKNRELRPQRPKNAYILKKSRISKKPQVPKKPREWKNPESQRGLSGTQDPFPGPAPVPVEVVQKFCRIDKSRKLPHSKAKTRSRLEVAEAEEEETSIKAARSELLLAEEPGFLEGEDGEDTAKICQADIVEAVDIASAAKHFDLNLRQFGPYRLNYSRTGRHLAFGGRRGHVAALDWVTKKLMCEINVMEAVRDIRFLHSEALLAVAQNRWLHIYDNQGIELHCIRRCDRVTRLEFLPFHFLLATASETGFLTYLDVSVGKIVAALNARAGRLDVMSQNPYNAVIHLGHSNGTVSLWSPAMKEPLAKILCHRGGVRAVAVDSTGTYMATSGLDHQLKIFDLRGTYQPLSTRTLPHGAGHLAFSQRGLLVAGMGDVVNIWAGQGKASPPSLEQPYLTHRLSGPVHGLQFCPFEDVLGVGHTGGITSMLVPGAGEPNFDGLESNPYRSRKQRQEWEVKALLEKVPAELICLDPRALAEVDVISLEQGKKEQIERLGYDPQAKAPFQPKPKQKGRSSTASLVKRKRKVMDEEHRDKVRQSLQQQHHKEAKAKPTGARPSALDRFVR
inactive: [1] 0.251 | [2] -0.026 | [3] -0.055 | [4] 0.117 | [5] 0.364 | [6] 0.096 | [7] -0.376 | [8] -0.187 | [9] 0.084 | [10] -0.093 | [11] 0.098 | [12] 0.083 | [13] 0.253 | [14] 0.177 | [15] -0.027 | [16] -0.042 | [17] -0.139 | [18] 0.173 | [19] 0.257 | [20] -0.143

UHRF1BP1 (UniProt Q6BDS2)
Chain of UniProt Q6BDS2 (Q6BDS2 whole entry, looked up): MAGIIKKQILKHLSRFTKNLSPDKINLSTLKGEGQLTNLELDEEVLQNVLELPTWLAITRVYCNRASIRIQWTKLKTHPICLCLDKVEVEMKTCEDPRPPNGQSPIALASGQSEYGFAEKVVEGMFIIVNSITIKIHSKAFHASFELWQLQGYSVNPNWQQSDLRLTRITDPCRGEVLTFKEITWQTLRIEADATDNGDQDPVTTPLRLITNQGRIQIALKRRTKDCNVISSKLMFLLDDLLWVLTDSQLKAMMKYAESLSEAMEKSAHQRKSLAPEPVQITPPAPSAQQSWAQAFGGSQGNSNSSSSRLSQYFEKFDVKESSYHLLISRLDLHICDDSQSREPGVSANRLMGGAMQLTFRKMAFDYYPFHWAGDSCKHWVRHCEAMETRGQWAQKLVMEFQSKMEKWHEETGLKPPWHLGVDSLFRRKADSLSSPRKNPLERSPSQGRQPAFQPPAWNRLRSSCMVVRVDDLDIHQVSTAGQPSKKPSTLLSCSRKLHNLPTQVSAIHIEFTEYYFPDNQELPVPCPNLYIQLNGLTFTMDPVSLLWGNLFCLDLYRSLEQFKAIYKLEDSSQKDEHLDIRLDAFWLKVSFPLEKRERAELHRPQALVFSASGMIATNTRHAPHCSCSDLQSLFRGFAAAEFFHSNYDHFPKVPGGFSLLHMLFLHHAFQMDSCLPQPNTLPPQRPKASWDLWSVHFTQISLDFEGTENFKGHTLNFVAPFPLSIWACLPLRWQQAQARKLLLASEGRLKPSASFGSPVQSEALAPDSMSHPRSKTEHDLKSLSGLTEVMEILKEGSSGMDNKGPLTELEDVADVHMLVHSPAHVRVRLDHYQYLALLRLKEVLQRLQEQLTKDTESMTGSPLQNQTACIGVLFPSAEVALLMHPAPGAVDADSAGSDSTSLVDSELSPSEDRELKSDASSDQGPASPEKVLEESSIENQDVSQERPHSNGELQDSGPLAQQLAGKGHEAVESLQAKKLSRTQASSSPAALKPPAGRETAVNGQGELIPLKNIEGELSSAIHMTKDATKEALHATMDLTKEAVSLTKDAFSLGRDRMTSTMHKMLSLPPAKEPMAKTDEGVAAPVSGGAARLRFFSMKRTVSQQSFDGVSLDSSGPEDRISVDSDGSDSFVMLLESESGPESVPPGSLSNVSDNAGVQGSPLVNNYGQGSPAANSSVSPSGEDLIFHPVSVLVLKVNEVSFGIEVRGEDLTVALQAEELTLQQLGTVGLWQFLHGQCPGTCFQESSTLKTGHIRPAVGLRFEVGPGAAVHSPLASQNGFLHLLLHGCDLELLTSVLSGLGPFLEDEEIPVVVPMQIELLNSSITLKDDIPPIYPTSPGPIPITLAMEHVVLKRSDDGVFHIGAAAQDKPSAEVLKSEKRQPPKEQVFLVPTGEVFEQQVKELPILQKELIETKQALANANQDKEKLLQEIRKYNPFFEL
inactive: [1] 0.042 | [2] 0.015 | [3] 0.138 | [4] 0.003 | [5] 0.044 | [6] -0.023 | [7] 0.045 | [8] 0.021 | [9] -0.005 | [10] 0.028 | [11] -0.019 | [12] 0.074 | [13] 0.019 | [14] 0.029 | [15] -0.058 | [16] 0.004 | [17] -0.012 | [18] -0.043 | [19] -0.032 | [20] 0.007

TMTC3 (UniProt Q6ZXV5)
Chain of UniProt Q6ZXV5 (Q6ZXV5 whole entry, looked up): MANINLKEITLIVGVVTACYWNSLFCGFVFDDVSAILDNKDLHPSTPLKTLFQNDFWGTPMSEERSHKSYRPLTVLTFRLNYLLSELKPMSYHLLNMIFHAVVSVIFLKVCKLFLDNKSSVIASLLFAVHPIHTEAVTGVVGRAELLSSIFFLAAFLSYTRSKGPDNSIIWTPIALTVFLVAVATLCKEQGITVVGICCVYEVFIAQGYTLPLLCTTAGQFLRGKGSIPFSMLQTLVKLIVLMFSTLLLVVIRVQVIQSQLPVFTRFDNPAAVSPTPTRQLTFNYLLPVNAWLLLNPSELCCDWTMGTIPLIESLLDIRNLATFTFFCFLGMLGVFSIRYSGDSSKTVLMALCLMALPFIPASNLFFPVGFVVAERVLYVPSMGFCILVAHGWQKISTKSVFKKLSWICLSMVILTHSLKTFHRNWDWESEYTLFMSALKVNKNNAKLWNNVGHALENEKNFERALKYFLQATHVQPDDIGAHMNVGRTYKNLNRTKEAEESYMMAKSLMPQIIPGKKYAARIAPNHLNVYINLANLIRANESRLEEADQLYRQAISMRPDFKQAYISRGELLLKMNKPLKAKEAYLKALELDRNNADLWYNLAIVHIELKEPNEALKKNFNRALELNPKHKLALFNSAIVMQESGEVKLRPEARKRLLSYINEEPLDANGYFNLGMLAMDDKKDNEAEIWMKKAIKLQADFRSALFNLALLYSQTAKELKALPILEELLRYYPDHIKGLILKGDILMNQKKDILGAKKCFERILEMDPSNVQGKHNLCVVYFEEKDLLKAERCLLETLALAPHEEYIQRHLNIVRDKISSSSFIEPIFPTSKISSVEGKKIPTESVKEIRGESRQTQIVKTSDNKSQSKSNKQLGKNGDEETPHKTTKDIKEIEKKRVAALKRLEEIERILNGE
inactive: [1] -0.07 | [2] -0.02 | [3] -0.036 | [4] 0 | [5] -0.055 | [6] 0.015 | [7] -0.051 | [8] 0.061 | [9] -0.018 | [10] 0.011 | [11] -0.028 | [12] -0.113 | [13] -0.135 | [14] -0.097 | [15] -0.046 | [16] 0.025 | [17] 0.005 | [18] 0.025 | [19] -0.037 | [20] -0.089

TMEM87B (UniProt Q96K49)
inactive: [1] -0.138 | [2] 0.015 | [3] 0.037 | [4] -0.072 | [5] 0.002 | [6] 0.05 | [7] -0.077 | [8] -0.08 | [9] 0.069 | [10] 0.006 | [11] -0.098 | [12] -0.062 | [13] -0.266 | [14] -0.1 | [15] 0.135 | [16] 0.057 | [17] 0.021 | [18] 0.096 | [19] -0.032 | [20] -0.117

TRIP10 (UniProt Q15642)
Chain of UniProt Q15642 (Q15642 whole entry, looked up): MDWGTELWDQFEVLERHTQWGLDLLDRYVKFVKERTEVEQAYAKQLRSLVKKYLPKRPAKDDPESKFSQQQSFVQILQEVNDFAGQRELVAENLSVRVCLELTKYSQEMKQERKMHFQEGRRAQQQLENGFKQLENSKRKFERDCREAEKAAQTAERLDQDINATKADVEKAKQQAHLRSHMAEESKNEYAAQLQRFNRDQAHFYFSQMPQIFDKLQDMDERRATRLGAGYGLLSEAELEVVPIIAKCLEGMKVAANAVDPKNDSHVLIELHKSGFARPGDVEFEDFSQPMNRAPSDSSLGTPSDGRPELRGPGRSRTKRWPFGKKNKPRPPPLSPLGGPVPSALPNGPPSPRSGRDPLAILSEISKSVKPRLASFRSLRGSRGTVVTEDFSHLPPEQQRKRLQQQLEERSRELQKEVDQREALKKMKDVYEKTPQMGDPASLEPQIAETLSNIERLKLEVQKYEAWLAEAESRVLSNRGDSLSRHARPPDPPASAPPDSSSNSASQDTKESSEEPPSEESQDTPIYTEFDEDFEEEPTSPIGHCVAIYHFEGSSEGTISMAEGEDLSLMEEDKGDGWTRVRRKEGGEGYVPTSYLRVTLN
inactive: [1] -0.042 | [2] 0.05 | [3] 0.098 | [4] -0.017 | [5] -0.06 | [6] -0.021 | [7] 0.045 | [8] 0.024 | [9] -0.01 | [10] 0.048 | [11] -0.003 | [12] -0.055 | [13] -0.129 | [14] -0.011 | [15] 0.019 | [16] -0.063 | [17] 0 | [18] 0.046 | [19] -0.207 | [20] -0.014

UTP14A (UniProt Q9BVJ6)
Chain of UniProt Q9BVJ6 (Q9BVJ6 whole entry, looked up): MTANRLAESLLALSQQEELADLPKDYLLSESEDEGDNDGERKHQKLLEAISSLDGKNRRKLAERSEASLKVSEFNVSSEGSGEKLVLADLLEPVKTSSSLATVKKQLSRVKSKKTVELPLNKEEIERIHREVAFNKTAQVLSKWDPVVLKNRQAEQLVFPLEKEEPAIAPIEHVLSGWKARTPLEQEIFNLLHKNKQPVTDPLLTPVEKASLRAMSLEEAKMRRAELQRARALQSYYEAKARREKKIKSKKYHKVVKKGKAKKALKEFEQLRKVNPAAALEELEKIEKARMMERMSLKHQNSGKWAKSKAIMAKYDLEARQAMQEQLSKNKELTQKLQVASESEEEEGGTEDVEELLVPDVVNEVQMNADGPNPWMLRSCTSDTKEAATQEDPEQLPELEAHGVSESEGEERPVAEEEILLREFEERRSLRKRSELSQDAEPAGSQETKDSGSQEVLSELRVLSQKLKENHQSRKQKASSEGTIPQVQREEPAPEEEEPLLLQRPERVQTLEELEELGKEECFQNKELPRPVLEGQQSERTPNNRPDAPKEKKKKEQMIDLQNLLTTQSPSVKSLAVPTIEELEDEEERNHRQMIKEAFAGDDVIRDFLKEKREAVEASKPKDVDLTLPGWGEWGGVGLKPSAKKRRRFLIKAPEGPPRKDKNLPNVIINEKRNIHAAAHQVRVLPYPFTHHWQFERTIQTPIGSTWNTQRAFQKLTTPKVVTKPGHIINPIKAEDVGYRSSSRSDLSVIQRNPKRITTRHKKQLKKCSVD
inactive: [1] 0.157 | [2] 0 | [3] 0.011 | [4] -0.009 | [5] 0.07 | [6] -0.118 | [7] -0.285 | [8] -0.09 | [9] 0.089 | [10] -0.086 | [11] 0.079 | [12] 0.048 | [13] 0.083 | [14] 0.076 | [15] 0.012 | [16] 0 | [17] -0.04 | [18] 0.128 | [19] 0.082 | [20] -0.092

USP34 (UniProt Q70CQ2)
inactive: [1] -0.004 | [2] -0.002 | [3] -0.054 | [4] 0.034 | [5] -0.141 | [6] -0.223 | [7] -0.012 | [8] 0.033 | [9] -0.134 | [10] -0.049 | [11] 0.012 | [12] -0.08 | [13] -0.131 | [14] -0.02 | [15] 0.024 | [16] 0.118 | [17] 0.123 | [18] 0.045 | [19] -0.008 | [20] -0.074

TMEM223 (UniProt A0PJW6)
Chain of UniProt A0PJW6 (A0PJW6 whole entry, looked up): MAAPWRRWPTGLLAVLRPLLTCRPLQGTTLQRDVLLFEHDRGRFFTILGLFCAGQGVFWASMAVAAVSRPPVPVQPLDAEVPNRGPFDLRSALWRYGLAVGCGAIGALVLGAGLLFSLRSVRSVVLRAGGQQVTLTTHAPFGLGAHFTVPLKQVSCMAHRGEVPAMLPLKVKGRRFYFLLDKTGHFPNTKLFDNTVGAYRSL
inactive: [1] -0.156 | [2] -0.005 | [3] 0.032 | [4] 0.033 | [5] -0.052 | [6] -0.079 | [7] -0.025 | [8] 0.038 | [9] 0.013 | [10] 0.044 | [11] -0.087 | [12] -0.14 | [13] -0.1 | [14] 0.071 | [15] -0.02 | [16] 0.096 | [17] -0.031 | [18] 0.019 | [19] 0.05 | [20] -0.036

TMEM63B (UniProt Q5T3F8)
inactive: [1] 0.013 | [2] 0.002 | [3] -0.008 | [4] -0.021 | [5] 0.026 | [6] -0.061 | [7] 0.006 | [8] 0.004 | [9] 0.008 | [10] 0.047 | [11] 0.069 | [12] 0.059 | [13] -0.153 | [14] 0.052 | [15] 0.07 | [16] -0.008 | [17] -0.024 | [18] 0.001 | [19] -0.037 | [20] -0.021

XPO6 (UniProt Q96QU8)
inactive: [1] 0.057 | [2] -0.05 | [3] -0.143 | [4] -0.148 | [5] -0.109 | [6] 0.027 | [7] -0.001 | [8] -0.117 | [9] -0.111 | [10] 0.092 | [11] 0.068 | [12] -0.103 | [13] -0.154 | [14] -0.118 | [15] 0.025 | [16] 0.048 | [17] 0.085 | [18] 0.01 | [19] 0.099 | [20] -0.038

VDAC1 (UniProt P21796)
inactive: [1] -0.039 | [2] -0.037 | [3] 0.006 | [4] 0.025 | [5] 0.035 | [6] -0.005 | [7] 0.02 | [8] 0.008 | [9] 0.017 | [10] 0.02 | [11] 0.025 | [12] 0 | [13] 0.008 | [14] 0.019 | [15] -0.002 | [16] -0.044 | [17] 0.039 | [18] -0.015 | [19] -0.019 | [20] -0.009

WASHC5 (UniProt Q12768)
inactive: [1] -0.052 | [2] 0.044 | [3] -0.046 | [4] -0.001 | [5] -0.112 | [6] -0.004 | [7] 0.005 | [8] 0.086 | [9] -0.001 | [10] 0.027 | [11] 0 | [12] -0.011 | [14] -0.047 | [15] 0.04 | [16] 0.022 | [17] 0.074 | [18] 0.045 | [19] 0.038 | [20] -0.012
active: [13] -0.232
